Pol eta inh-1 – blocks human DNA polymerase eta activity | Q9Y253 | hit rate 1.2% among 390,000 | recombinant Pol eta, fluorescent DNA replication assay | Potency, µM (titrated, usually from 114 µM), for the others: top-dose activity change, negative = inhibition, usual class: inhibitors; note: potency is the fitted concentration of half-maximal effect; % is set by controls: 0 for no effect and ±100 for the full control effect
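Fluorescent replication assay: 50 nM final substrate added after a 15 min room-temperature compound preincubation with 10 nM enzyme. Signal taken at 0 min and again at 10 min.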
WRN helicase inh-1 – WRN helicase (human) inhibition. Q14191. WRN helicase unwinding, fluorescent forked duplex, kinetic. Potency, µM (titrated, usually from 114 µM), for inactives: at the highest dose activity change, negative = inhibition, hits mostly inhibitors. hit rate 0.46% among 360,000. AID 651768; note: potency is the fitted concentration of half-maximal effect; % is set by controls: 0 for no effect and ±100 for the full control effect; nearly all actives have a fitted effect of over 55% in size
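Kinetic fluorescence helicase assay: unwinding of a quenched forked DNA duplex (100 nM final) with 2 mM ATP final raises red fluorescence (525/598 nm). Compounds sat 15 min at room temperature with 20 nM WRN beforehand.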
Pol iota inh – DNA polymerase iota (human) inhibition | Q9UNA4 | Pol iota fluorescent replication assay, 10 min | Potency, µM (doses to about 115 µM), for inactives: top-dose activity, negative = inhibition, most hits filed as inhibitors | hit rate 1% among 390,000; note: potency is the fitted concentration of half-maximal effect
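Fluorescent replication assay read twice, at 0 min and 10 min after adding 50 nM (final) substrate. Enzyme (10 nM) and compounds were first incubated 15 min at room temperature; enzyme-free buffer wells were negative controls.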
PI5P4Ka inh – blocks human PI5P4K alpha kinase activity | hit rate 1.2% among 330,000 | max response, % | PI5P4Kalpha enzyme, ADP-Glo luminescence, 60 min; stronger effect = lower value; active = max response of -50% or lower; inconclusive = between -30% and -50%; inactive = -30% or higher; note: value at the top dose of about 77 µM; % is set by controls: 0 for no effect and ±100 for the full control effect
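ADP-Glo luminescence end-point after a 60 min room-temperature kinase reaction. PI5P4Kalpha and substrate in HEPES pH 7.4 buffer with EGTA, 0.1% CHAPS and 5% DMSO; ATP at 5 microM final.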
Pol kappa inh-1 – DNA polymerase kappa (human) inhibition; hit rate 0.53% among 400,000; Potency, µM (series often up to 107 µM), for inactives: at the top dose activity, negative = inhibition, hits mostly inhibitors; AID 588579; purified Pol kappa, fluorescent DNA synthesis assay, 10 min; Q9UBT6; note: potency is the fitted concentration of half-maximal effect; % is set by controls: 0 for no effect and ±100 for the full control effect
Target sequence (Q9UBT6 whole entry, looked up): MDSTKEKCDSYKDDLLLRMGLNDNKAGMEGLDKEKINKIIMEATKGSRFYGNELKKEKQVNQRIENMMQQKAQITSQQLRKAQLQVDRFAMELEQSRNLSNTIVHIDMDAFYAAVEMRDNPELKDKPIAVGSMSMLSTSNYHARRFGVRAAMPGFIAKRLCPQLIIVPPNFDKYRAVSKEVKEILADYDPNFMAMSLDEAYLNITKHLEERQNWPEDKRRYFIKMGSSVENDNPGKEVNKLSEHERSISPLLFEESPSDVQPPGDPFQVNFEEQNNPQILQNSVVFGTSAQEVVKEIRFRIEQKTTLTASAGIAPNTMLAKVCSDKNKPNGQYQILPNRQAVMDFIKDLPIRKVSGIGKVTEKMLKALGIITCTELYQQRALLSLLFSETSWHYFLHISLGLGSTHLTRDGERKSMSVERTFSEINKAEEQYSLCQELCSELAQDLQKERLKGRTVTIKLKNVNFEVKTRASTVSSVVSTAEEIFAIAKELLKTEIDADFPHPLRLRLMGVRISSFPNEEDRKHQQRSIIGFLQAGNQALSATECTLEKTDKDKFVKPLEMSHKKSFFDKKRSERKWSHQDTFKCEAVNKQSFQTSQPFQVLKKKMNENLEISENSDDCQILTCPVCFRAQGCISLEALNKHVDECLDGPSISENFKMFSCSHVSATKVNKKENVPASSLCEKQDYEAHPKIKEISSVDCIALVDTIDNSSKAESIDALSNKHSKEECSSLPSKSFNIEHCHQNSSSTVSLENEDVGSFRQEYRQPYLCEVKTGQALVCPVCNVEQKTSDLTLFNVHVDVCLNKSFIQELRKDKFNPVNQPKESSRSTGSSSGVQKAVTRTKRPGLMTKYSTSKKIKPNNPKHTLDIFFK
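10 nM Pol kappa preincubated 15 min at room temperature with compounds, then reaction started with substrate at 50 nM final. Fluorescence read kinetically at 0 and 10 min; buffer-only wells served as negative control.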
POLB inh – inhibitors of human DNA polymerase beta; P06746; Pol beta primer extension/strand displacement, fluorescence kinetic; Potency, µM (highest dose often 114 µM), without a hit: at the top dose activity change, negative = inhibition, actives largely listed as inhibitors; hit rate 1.3% among 340,000; AID 485314; note: potency is the fitted concentration of half-maximal effect; % is set by controls: 0 for no effect and ±100 for the full control effect
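Reaction started by 50 nM substrate onto compound-treated Pol beta (10 nM, 15 min preincubation, room temperature); plates read at 0 min and 10 min. Normalized concentration-effect data fitted by four-parameter Hill equation.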
TbPGK inh – blocks T. brucei phosphoglycerate kinase. hit rate 79% among 500. TbPGK coupled GAPDH assay, Kinase-Glo luminescence. AID 686980. shares compounds with Pol kappa inh-1. Potency, µM (titrated, usually from 57.5 µM), for the others: at the top dose activity change, negative = inhibition, usual class: inhibitors; note: potency is the fitted concentration of half-maximal effect; % is set by controls: 0 for no effect and ±100 for the full control effect; nearly all actives have a fitted effect of over 65% in size
Pol iota confirm – Human Pol iota inhibitor confirmatory assay. shares compounds with Pol kappa inh-1. Pol iota primer extension, TAMRA/BHQ fluorescence. Potency, µM, hits mostly inhibitors. hit rate 77% among 1,500. AID 720496; note: potency is the fitted concentration of half-maximal effect
Pol kappa inh-2 – confirmation of human DNA polymerase kappa inhibitors. Potency, µM, actives largely listed as inhibitors. purified Pol-kappa, fluorescent strand-displacement substrate. shares compounds with Pol eta inh-1. hit rate 76% among 920; note: potency is the fitted concentration of half-maximal effect
Pol eta inh-2 – confirmation of human DNA polymerase eta inhibitors; Pol eta primer extension, TAMRA/BHQ fluorescence, 10 min; AID 720502; Potency, µM, hits mostly inhibitors; hit rate 64% among 2,600; shares compounds with Pol eta inh-1; note: potency is the fitted concentration of half-maximal effect
WRN helicase inh-2 – WRN helicase inhibition, cherry-pick retest. shares compounds with WRN helicase inh-1. WRN helicase DNA unwinding, fluorescence kinetic. Potency, µM (titrated, usually from 57.1 µM), for inactives: at the highest dose activity, negative = inhibition, hits mostly inhibitors. hit rate 63% among 610. AID 720497; note: potency is the fitted concentration of half-maximal effect; nearly all actives have a fitted effect of over 65% in size
TO DNA binding – counter-screen for WRN helicase inhibitors: DNA binding | AID 720499 | hit rate 10% among 610 | shares compounds with WRN helicase inh-1 | Potency, µM (doses to about 57.1 µM), without a hit: at the highest dose activity change, negative = inhibition, hits mostly inhibitors | thiazole orange DNA binding displacement, fluorescence;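 note: drop in dye fluorescence marks compound binding to DNA; potency is the fitted concentration of half-maximal effect; % is set by controls: 0 for no effect and ±100 for the full control effect; nearly all actives have a fitted effect of over 60% in size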
BLM helicase inh – BLM helicase inhibition, WRN selectivity check; shares compounds with WRN helicase inh-1; Recombinant BLM helicase DNA unwinding, red fluorescence; Potency, µM (doses to about 57.1 µM), without a hit: at the top dose activity change, negative = inhibition, most hits filed as inhibitors; hit rate 60% among 610; AID 720503; note: potency is the fitted concentration of half-maximal effect; nearly all actives have a fitted effect of over 60% in size
Active calls of the source: *; [ ] = dose if it differs, or a comment. A selection: hits, their analogues and other compounds. The true share with any hit is near 2.8%. Unless noted, calls come from the whole dose curve; as a rule, active = well fitted curve in the direction sought with a large enough effect; inconclusive = small, poorly fitted or top-dose-only effect, or another doubt; inactive = no such curve, though single readings can be large; an effect the other way counts as inactive or inconclusive.

For COc1cccc(N2C(=O)NC(=O)/C(=C/c3ccc([N+](=O)[O-])s3)C2=O)c1 the results were Pol eta inh-1 14µM*, WRN helicase inh-1 35µM*, Pol iota inh inconclusive, PI5P4Ka inh inconclusive, Pol kappa inh-1 32µM*, POLB inh inconclusive and Pol eta inh-2 27*.
COc1cc(/C=C/c2nc3ccccc3c(=O)n2-c2ccccc2O)ccc1O was read as Pol eta inh-1 -25%, WRN helicase inh-1 -11%, Pol iota inh 118%, PI5P4Ka inh 1, Pol kappa inh-1 -5% and POLB inh -5%.
For Cc1cccc(O)c1 the results were Pol kappa inh-1 62%[60.1 µM].
For CC(C)N1C(=O)/C(=C/C=C/c2ccco2)C(=O)N(Cc2ccco2)C1=O the results were Pol eta inh-1 2.5µM*, WRN helicase inh-1 35µM*, Pol iota inh inconclusive, PI5P4Ka inh -69*, Pol kappa inh-1 22µM*, POLB inh 22µM*, Pol iota confirm 19*, Pol eta inh-2 9.5*, WRN helicase inh-2 17µM*, TO DNA binding -2% and BLM helicase inh 8.6µM*.
Cc1cc(/C=C2/C(=O)NC(=O)N(c3ccc(Br)cc3)C2=O)c(C)n1C was read as Pol eta inh-1 -11%, WRN helicase inh-1 -10%, Pol iota inh -18%[58.9 µM], PI5P4Ka inh -15, Pol kappa inh-1 -12% and POLB inh -29%.
`CCOc1ccc(N2C(=O)NC(=O)/C(=C\c3cc(OC)c(OC)cc3[N+](=O)[O-])C2=O)cc1` gave Pol eta inh-1 -5%, WRN helicase inh-1 inconclusive, Pol iota inh inconclusive, PI5P4Ka inh -23, Pol kappa inh-1 -18% and POLB inh 16%.
`CC(C)(O)C1O[C@H]2CC[C@@]3(C)[C@@](O)(CC[C@H]4Cc5c([nH]c6ccccc56)[C@@]43C)C2=CC1=O` (stereo partly drawn) gave Pol kappa inh-1 -1%[19.4 µM].
`Cn1cccc1/C=C1/C(=O)NC(=O)N(C(C)(C)C)C1=O` gave Pol eta inh-1 8%, WRN helicase inh-1 -13%, Pol iota inh 21%, PI5P4Ka inh 0, Pol kappa inh-1 -17% and POLB inh -1%.
`COc1cccc(N2C(=O)/C(=C/c3ccc(C)o3)C(=O)NC2=S)c1` gave Pol eta inh-1 13µM*, WRN helicase inh-1 inconclusive, Pol iota inh inconclusive, PI5P4Ka inh -59*, Pol kappa inh-1 -10%, POLB inh 45µM*, Pol kappa inh-2 30* and Pol eta inh-2 60*.
`C=C1CC[C@H](O)C/C1=C/C=C1\CCC[C@]2(C)[C@H]1CC[C@H]2[C@@H](C)CCCC(C)C` gave Pol kappa inh-1 -9%[12 µM].
`CN1C(=O)/C(=C/C=C/c2ccco2)C(=O)NC1=S` gave Pol eta inh-1 5.6µM*, WRN helicase inh-1 35µM*, Pol iota inh 10µM*, PI5P4Ka inh -90*, Pol kappa inh-1 25µM*, POLB inh inconclusive, TbPGK inh 5.2µM*, WRN helicase inh-2 15µM*, TO DNA binding 31% and BLM helicase inh 8.6µM*.
Screening Cc1cc(/C=C2\C(=O)NC(=O)N(Cc3ccccc3)C2=O)c(C)n1-c1ccc(Cl)c(C(=O)O)c1 returned Pol eta inh-1 1.8µM*, WRN helicase inh-1 28µM*, Pol iota inh 8.9µM*, PI5P4Ka inh -94*, Pol kappa inh-1 18µM*, POLB inh 3.5µM*, TbPGK inh 6.5µM*, Pol iota confirm 24*, Pol kappa inh-2 24*, Pol eta inh-2 21*, WRN helicase inh-2 6.8µM*, TO DNA binding -12% and BLM helicase inh 1.9µM*.
`C[n+]1c2cc(N)ccc2cc2ccc(N)cc21` gave Pol eta inh-1 45µM*, WRN helicase inh-1 18µM*, Pol iota inh 7.9µM*, PI5P4Ka inh inconclusive, Pol kappa inh-1 22µM*, Pol iota confirm 9.5*, Pol kappa inh-2 7.5*, Pol eta inh-2 30*, WRN helicase inh-2 11µM* and BLM helicase inh 12µM*.
Screening CC(C)(CO)CNC1CCCN(C2Cc3ccccc3C2)C1 (stereo not drawn) returned Pol eta inh-1 -16%, WRN helicase inh-1 3%, Pol iota inh 40%, PI5P4Ka inh 2, Pol kappa inh-1 -10% and POLB inh 43%.
Screening Cc1cc(/C=C2\C(=O)NC(=O)N(c3ccc(Br)cc3)C2=O)c(C)n1-c1cc(C(=O)O)cc(C(=O)O)c1 returned Pol eta inh-1 2.5µM*, WRN helicase inh-1 22µM*, Pol iota inh inconclusive, PI5P4Ka inh -77*, Pol kappa inh-1 2.8µM*, POLB inh 28µM*, TbPGK inh inconclusive, Pol iota confirm 21*, Pol kappa inh-2 3*, Pol eta inh-2 12*, WRN helicase inh-2 24µM*, TO DNA binding 0% and BLM helicase inh -17%.
Screening Cn1c(SCc2nc3cc(C(=O)O)ccc3c(=O)[nH]2)nnc1C(F)(F)F returned Pol eta inh-1 -9%, WRN helicase inh-1 2%, Pol iota inh 151%, PI5P4Ka inh inconclusive, Pol kappa inh-1 4% and POLB inh -19%.
`O=C(COc1ccc(Br)cc1)N1CCN(C2CCCC2)CC1` gave Pol eta inh-1 -8%, WRN helicase inh-1 -10%[57.1 µM], Pol iota inh 10%, PI5P4Ka inh -6, Pol kappa inh-1 -7% and POLB inh -3%.
Screening O=C1NC(=O)N(c2ccccc2)C(=O)/C1=C/c1ccoc1 returned Pol eta inh-1 28µM*, WRN helicase inh-1 inconclusive, Pol iota inh 40µM*, PI5P4Ka inh inconclusive, Pol kappa inh-1 inconclusive, POLB inh inconclusive and Pol eta inh-2 76*.

Bioassay records as filed in PubChem BioAssay.
